# This excerpt belongs to a sample that is enriched for hits.
# Methyltransferases = Primary Screen for Target Class Profiling of Small Molecule Inhibitors of Methyltransferases. 25,000 compounds, 3.9% hits. AID 1745853, 2022. purified enzyme, MTase-Glo SAH luminescence; stronger effect = lower value. calls only at 40 µM; call rule not given here
#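 Each enzyme was reacted with SAM and its substrate, with compounds tested once at 40 uM; SAH formed was read by MTase-Glo luminescence.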
# Numbers without * were called inactive; i = inactive; + = active, no number; ! = not active in a repeat. % is set by controls: 0 for no effect and ±100 for the full control effect.
SMILES,Methyltransferases
C=CCNC(=O)c1ccc2c(=O)[nH]c3c(C(=O)NC(C)C)sc(=S)n3c2c1,i
Cc1ccc(C)c(S(=O)(=O)c2nnn3c2nc(NCCC(C)C)c2ccccc23)c1,i
N#Cc1ccc(CN2CCC3(CC(c4cccc(C(F)(F)F)c4)=NO3)C2)cc1 (configuration not stated),i
CCN1CCN(C(=O)C2CCCN(Cc3ccncc3)CCC(=O)NCC2)CC1 (configuration not stated),i
CCCN1C(=O)c2c(C(=O)NCCc3ccc(OC)cc3OC)ncn2CC1(C)C(=O)NCc1ccc(C)cc1 (configuration not stated),i
COC(=O)CC1OC(C)C2=C(O)c3c(O)cccc3C(=O)C23OC13 (configuration not stated),+
NCCCNc1ccc(Nc2nccc(Nc3cc(C4CC4)[nH]n3)n2)cc1,+
COc1ccc(-c2cc3n(n2)CC(C)(C(=O)NCc2ccccc2)N(CCCOC(C)C)C3=O)cc1 (configuration not stated),i
COC(=O)COc1cc2oc(=O)cc(-c3ccccc3)c2cc1Cl,i
O=C(CCCc1nnc2n3nc(-c4ccccc4)nc3c3ccccc3n12)NCCc1ccccc1,i
COc1cccc(-c2ccccc2NC(=O)C2CCN(Cc3ccccc3F)CC2)c1,i
CN1C(=O)c2cc(NC(=O)c3ccc(Cl)cc3)ccc2N2CCN=C12,i
CCCn1c(=O)c2ccc(C(=O)NC(C)C)cc2n2c(SCc3ccc(F)cc3)nnc12,i
Cc1cc2c(cc3n2CC(C)(C(=O)NC2CCCCCCC2)N(CCN(C)C2CCCCC2)C3=O)o1 (configuration not stated),i
CC1CCCCN1CCNC(=O)CCc1nnc2n(Cc3ccc(F)cc3)c(=O)c3ccccc3n12 (configuration not stated),+
CC(C)Cn1c(=O)c2ccccc2n2c(=O)n(CC(=O)NCc3ccccc3)nc12,i
Cc1ccc(Cn2c(=O)c3ccccc3n3c(SCC(=O)Nc4cc(F)ccc4F)nnc23)cc1,i
COc1cccc(C2c3cccn3-c3sc4c(c3CN2C(=O)Nc2cc(C)ccc2OC)CCCC4)c1 (configuration not stated),i
O=C(NCc1ccc2c(c1)OCO2)c1ccc2c(=O)nc3c(-c4ccc(Cl)cc4)n[nH]n3c2c1,i
NC[C@@](O)(c1ccc(Cl)cc1)c1ccc(-c2cn[nH]c2)cc1,+
CCOC(=O)c1cc2n(n1)CC(C)(C(=O)NC1CCCCCC1)N(Cc1ccccc1F)C2=O (configuration not stated),i
CCCCN1C(=O)c2cc(C(=O)Nc3ccccc3Cl)nn2CC1(C)C(=O)NC1CCCC1 (configuration not stated),i
COc1ccc(CN2C(=O)c3cc(-c4ccccc4)nn3CC2(C)C(=O)NCc2ccccc2)cc1OC (configuration not stated),i
CC(C)N(CCCNC(=O)Nc1ccc(C(C)(C)C)cc1)C[C@H]1O[C@@H](n2cc(Br)c3c(N)ncnc32)[C@H](O)[C@@H]1O,+
COc1cccc(CN2C(=O)c3nc4ccccc4n3CC2(C)C(=O)NC2CCCC2)c1 (configuration not stated),i
SMILES,Methyltransferases
CNC1CCC(N(Cc2cccc(-c3ccncc3)c2)C(=O)c2sc3ccccc3c2Cl)CC1 (configuration not stated),+
Cn1cc(CCC(=O)N[C@@H]2CCOC[C@H]2Oc2ccc(C(=O)O)cc2)cn1,i
O=c1[nH]c2cc(Br)c(S(=O)(=O)N3CCN(c4ccccc4F)CC3)cc2[nH]1,i
COc1ccc(CN2C(=O)CSc3c(c4ccccc4n3C)C2C(=O)NCCCOC(C)C)cc1 (configuration not stated),i
COc1ccc(-c2nc(-c3ccc(S(=O)(=O)N4CCC(C)CC4)cc3)no2)c(OC)c1,i
CCNC(=O)N1C[C@@H](F)[C@@H](OCc2nc3ccc(F)cc3[nH]2)C1,i
CCOc1ccc(N2C(=O)c3nc4ccccc4n3CC2(C)C(=O)NCc2ccccc2)cc1 (configuration not stated),i
CC(C)(C)CC(C)(C)c1ccc(OCCOCC[N+](C)(C)Cc2ccccc2)cc1,+
CCC(Cc1ccccc1)NC(=O)Cn1c(=O)oc2cc(S(=O)(=O)NCc3ccccc3)ccc21 (configuration not stated),i
CN1CCc2cc(Cl)c(O)cc2[C@@H](c2ccccc2)C1,i
CC1(C(=O)NC2CCCCCC2)Cc2ccccc2C(=O)N1Cc1cccnc1 (configuration not stated),i
O=[N+]([O-])c1ccc(-[n+]2nc(-c3ccccc3)nn2-c2ccc(I)cc2)cc1,+
O=C(c1ccc(Nc2nn3c(=O)c4ccccc4nc3s2)cc1)N1CCN(C2CCCCC2)CC1,i
COC(=O)c1ncn2c1C(=O)N(c1ccc(OC)c(Cl)c1)C(C)(C(=O)NCc1ccccc1)C2 (configuration not stated),i
N#Cc1ccc(CN2CCCC3(Cc4ccccc4NC3=O)C2)cc1 (configuration not stated),i
CC(C)OCCCn1c(=O)c2ccccc2n2c(CCC(=O)NC3CCCCC3)nnc12,i
CN1C(=O)c2cc(C(=O)NC3CCCC3)nn2CC1(C)C(=O)NCc1ccc(F)cc1 (configuration not stated),i
CC1(C(=O)NC2CCCCCCC2)Cn2c(cc3sccc32)C(=O)N1Cc1cccc(Cl)c1 (configuration not stated),i
CC(C)NC(=O)c1ccc2c(=O)n(C(C)C)c3nn(CC(=O)NCc4ccccc4)c(=O)n3c2c1,i
CC1CCC(NC(=O)C2(C)Cn3c(cc4sccc43)C(=O)N2Cc2ccco2)CC1 (configuration not stated),i
CC1(C)CC[C@]2(C(=O)O)CC[C@]3(C)C(=CCC4[C@@]5(C)C[C@@H](O)[C@H](O)C(CO)(CO)C5CC[C@]43C)C2[C@@H]1O (some centres not stated),+
CCOc1ccc(CN2C(=O)c3nc4ccccc4n3CC2(C)C(=O)NC2CCCCCC2)cc1 (configuration not stated),i
COc1cc(/C=C/c2cn(-c3ccc(C(=O)O)cc3)nc2/C=C/c2ccc(O)c(OC)c2)ccc1O,+
CC(C)CNC(=O)c1ccc2c(=O)n(C)c3nn(CC(=O)NCc4ccc(Cl)cc4)c(=O)n3c2c1,i
CCc1ccc(CNC(=O)c2ccc3c(=O)nc4c(-c5ccc(OC)cc5)n[nH]n4c3c2)cc1,i
SMILES,Methyltransferases
COc1ccc(N2CCN(S(=O)(=O)c3ccc4c(c3)n(C)c(=O)n4C)CC2)cc1,i
COc1ccc(CN2C(=O)c3nc4ccccc4n3CC2(C)C(=O)NCCC(C)C)cc1 (configuration not stated),i
CC1(C(=O)NC2CCCCCC2)Cn2c(ccc2-c2ccco2)C(=O)N1Cc1cccc(F)c1 (configuration not stated),i
CCOc1ccc(CNC(=O)c2ncn3c2C(=O)N(CC)C(C)(C(=O)NC2CCCC2)C3)cc1 (configuration not stated),i
CC1(C(=O)NC2CCCCC2)Cn2c(cc3sccc32)C(=O)N1Cc1cccnc1 (configuration not stated),i
C=C1CCC[C@]2(C)CC[C@@](O)(C(=C)C(=O)O)C[C@@H]12,i
Cc1ccc(Cl)cc1NC(=O)N1CCn2cccc2C1C(C)C (configuration not stated),i
CCOc1ccc(N2C(=O)c3c(C(=O)OC)ncn3CC2(C)C(=O)NC2CCCCCC2)cc1 (configuration not stated),i

# Compound activity: PubChem, National Center for Advancing Translational Sciences (NCATS)
